# Data taken from PubChem BioAssay (NCATS).
# Results filed as inconclusive are left out. Where a call stands in place of a potency, no number is given. Values without a mark were called inactive. Active and inactive are the calls of the source. Calls follow the shape of the dose curve; as a rule, active = well fitted cell-killing curve with a large enough effect; inconclusive = small, poorly fitted or top-dose-only effect, or effect the other way; inactive = flat fitted curve, though single readings scatter.
# Tested on: JEG-3
# Test: Primary qHTS to identify gynecologic anti-cancer compounds using libraries of approved drugs and bioactive compounds (AID 1345084); also: nearly all actives have a fitted effect of over 55% in size
# Settings: Gynecologic cancer cell panel viability, ATPlite luminescence, 48 h; series mostly up to 57.5 µM
# In short: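 Five-concentration response, 48 h; readout is ATP-driven luciferase luminescence.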
Compound,Potency,"activity change, negative = cytotoxicity"
Cc1[nH]c2ccccc2c1C1=C(NCCc2ccc(F)cc2)C(=O)N(C)C1=O,inactive,
OC[C@H]1O[C@@H](O[C@H]2[C@H](OCCc3ccccc3)O[C@H](CO)[C@@H](O)[C@@H]2O)[C@H](O)[C@@H](O)[C@@H]1O,inactive,
C=C1[C@@H]2CC[C@@H]3[C@@](CCC4C(C(=O)O)(C(=O)O)C[C@@H](O[C@@H]5O[C@H](CO)[C@@H](O)[C@H](O)[C@H]5OC(=O)CC(C)C)C[C@]43C)(C2)[C@H]1O (stereo partly specified),inactive,
CC(=O)C1=C(C)N(c2cccc(C(F)(F)F)c2)C(=O)N[C@H]1c1ccc(C#N)nc1,,-3.38% [at 11.6 µM]
CC(CCC1(O)OC2CC3C4CCC5CC(O[C@@H]6O[C@H](CO)[C@@H](O)[C@H](O)[C@H]6O[C@@H]6O[C@@H](C)[C@H](O)[C@@H](O)[C@H]6O)C(O)CC5(C)C4CCC3(C)C2C1C)CO[C@@H]1O[C@H](CO)[C@@H](O)[C@H](O)[C@H]1O (stereo partly specified),,-0.873% [at 11.6 µM]
OCC1OC(Oc2cc(O)cc(/C=C/c3ccc(O)cc3)c2)C(O)C(O)C1O (stereo unspecified),inactive,
CCC(C)/C=C(C)/C=C/c1cc2c(cn1)C(=O)C(C)(OC(C)=O)C(O)=C2Cl (stereo unspecified),inactive,
CC1=CC(=O)CC(C)(C)[C@@]1(O)CC[C@@H](C)O[C@@H]1O[C@H](CO)[C@@H](O)[C@H](O)[C@H]1O,inactive,
CC1(C)CCC[C@@]2(C)C1[C@H](OC(=O)/C=C/C=C/C(=O)O)C=C1COC(=O)[C@@]12O (stereo partly specified),inactive,
O=C1NC2CCc3nc4ccccc4c(=O)n3C2=Nc2ccccc21 (stereo unspecified),inactive,
CC(C)[N+]1(C)C2CCC1CC(OC(=O)C(CO)c1ccccc1)C2 (stereo unspecified),inactive,
COc1cc2oc(-c3ccc(O)cc3O)cc2c(OC)c1CC=C(C)C,inactive,
CC(=O)OC1C(O)CC2(C)C(CCC(C)C23Cc2c(O)cc(CO)c(C=O)c2O3)C1(C)C (stereo unspecified),inactive,
Cc1[nH]nc(C(F)(F)F)c1Cc1sc2c(c1C(=O)N1C[C@](C)(O)CO1)c(=O)n(C)c(=O)n2C(C)C,inactive,
O=C(CC1C(=O)Nc2ccccc21)OC[C@H]1O[C@@H](OCCc2ccc(O)cc2)[C@H](O)[C@@H](O)[C@@H]1O (stereo partly specified),inactive,
CC1CCC23COC(=O)C2=CC(O)CC3C1(C)CCC1=CC(O)OC1=O (stereo unspecified),inactive,
